In PubChem BioAssay (EPA / NIEHS):
Inconclusive results are not listed. Activity calls are given as the source filed them. Rule for the calls: active = hit-call score of the fitted dose curve at least 0.9, where 1 is the maximum; inconclusive = response in the unintended direction; inactive = score below 0.9.

Legend:
[1] = target: human Peroxisome Proliferator-activated Receptor delta (PPARd), PPARD (gene 5467) (UniProt Q03181); test: ATG_PPARd_TRANS: Attagene TRANS-FACTORIAL HepG2 Assay for human Peroxisome Proliferator-activated Receptor delta (PPARd) (AID 2283002)
human Peroxisome Proliferator-activated Receptor delta (PPARd), PPARD (gene 5467), sequence (Q03181 whole entry, looked up, the tested form may be a part): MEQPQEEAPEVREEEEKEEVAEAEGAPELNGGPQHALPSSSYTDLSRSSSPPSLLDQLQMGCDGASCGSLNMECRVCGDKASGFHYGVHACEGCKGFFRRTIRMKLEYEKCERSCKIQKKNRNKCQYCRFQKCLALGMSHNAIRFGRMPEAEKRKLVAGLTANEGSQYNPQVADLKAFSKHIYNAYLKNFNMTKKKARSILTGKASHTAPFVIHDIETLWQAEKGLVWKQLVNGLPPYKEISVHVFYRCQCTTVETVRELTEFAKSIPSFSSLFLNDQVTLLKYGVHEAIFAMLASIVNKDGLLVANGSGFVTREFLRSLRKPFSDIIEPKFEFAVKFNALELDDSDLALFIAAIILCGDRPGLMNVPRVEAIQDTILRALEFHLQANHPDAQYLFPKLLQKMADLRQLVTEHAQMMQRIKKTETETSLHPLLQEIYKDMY
Summary of the method: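 Measured quantity: GAL4-UAS reporter transcript induction in HepG2 after 24 h chemical dosing, with NR-Gal4 chimeras supplied by transient transfection. Detection by RT-PCR and capillary electrophoresis; upward fit against DMSO.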

[2] = target: Retinoic acid receptor RXR-alpha (Homo sapiens) (UniProt P19793); test: ATG_RXRa_TRANS: Attagene TRANS-FACTORIAL HepG2 Assay for human Retinoid X Receptor alpha (RXRa) (AID 2283012)
Retinoic acid receptor RXR-alpha (Homo sapiens), sequence (P19793 whole entry, looked up, the tested form may be a part): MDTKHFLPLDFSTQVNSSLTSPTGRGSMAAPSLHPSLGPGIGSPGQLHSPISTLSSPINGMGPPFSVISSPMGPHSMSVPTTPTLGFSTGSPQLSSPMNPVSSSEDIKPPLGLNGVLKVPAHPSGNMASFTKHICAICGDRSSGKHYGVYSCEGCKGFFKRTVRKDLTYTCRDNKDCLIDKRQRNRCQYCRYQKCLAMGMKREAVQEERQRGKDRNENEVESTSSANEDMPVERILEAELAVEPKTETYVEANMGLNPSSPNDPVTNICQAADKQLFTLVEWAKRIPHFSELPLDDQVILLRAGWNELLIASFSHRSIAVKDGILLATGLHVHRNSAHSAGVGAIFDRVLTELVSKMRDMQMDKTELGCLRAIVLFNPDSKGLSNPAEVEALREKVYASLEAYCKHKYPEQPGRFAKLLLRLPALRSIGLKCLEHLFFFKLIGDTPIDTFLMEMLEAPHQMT
Summary of the method: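 TRANS format reporting activity of exogenous RXRa-Gal4 chimera in transiently transfected HepG2, 24 h exposure. Reporter transcripts quantified by RT-PCR with capillary electrophoresis, with gain of signal scored relative to DMSO.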

[3] = target: human Retinoid X Receptor beta (RXRb), RXRB (gene 6257) (UniProt P28702); test: ATG_RXRb_TRANS: Attagene TRANS-FACTORIAL HepG2 Assay for human Retinoid X Receptor beta (RXRb) (AID 2283013)
human Retinoid X Receptor beta (RXRb), RXRB (gene 6257), sequence (P28702 whole entry, looked up, the tested form may be a part): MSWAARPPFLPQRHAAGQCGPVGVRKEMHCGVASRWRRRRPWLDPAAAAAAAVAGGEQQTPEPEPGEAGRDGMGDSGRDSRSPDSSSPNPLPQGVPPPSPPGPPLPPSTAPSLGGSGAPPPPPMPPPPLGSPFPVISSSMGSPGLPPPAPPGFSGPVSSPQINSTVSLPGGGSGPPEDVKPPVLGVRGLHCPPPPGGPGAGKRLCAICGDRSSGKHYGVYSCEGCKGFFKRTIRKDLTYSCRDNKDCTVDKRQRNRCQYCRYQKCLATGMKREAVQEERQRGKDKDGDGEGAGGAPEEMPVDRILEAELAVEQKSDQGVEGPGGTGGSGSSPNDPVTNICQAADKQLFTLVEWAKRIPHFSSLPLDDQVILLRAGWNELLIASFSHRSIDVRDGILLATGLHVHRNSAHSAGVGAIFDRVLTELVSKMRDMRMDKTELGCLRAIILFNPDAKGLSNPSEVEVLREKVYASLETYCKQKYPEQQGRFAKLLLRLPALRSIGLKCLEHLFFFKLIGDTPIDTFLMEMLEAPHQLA
Summary of the method: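 Readout is reporter transcript induction after 24 h dosing. It is measured by RT-PCR of total RNA followed by fluorescent capillary electrophoresis. HepG2 liver cells carry transfected multiple reporter units driven by an exogenous RXRb-Gal4 fusion; activity is relative to DMSO.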

[4] = target: human Thyroid Receptor alpha (THRa1), THRA (gene 7067) (UniProt P10827); test: ATG_THRa1_TRANS: Attagene TRANS-FACTORIAL HepG2 Assay for human Thyroid Receptor alpha (THRa1) (AID 2283014)
human Thyroid Receptor alpha (THRa1), THRA (gene 7067), sequence (P10827 whole entry, looked up, the tested form may be a part): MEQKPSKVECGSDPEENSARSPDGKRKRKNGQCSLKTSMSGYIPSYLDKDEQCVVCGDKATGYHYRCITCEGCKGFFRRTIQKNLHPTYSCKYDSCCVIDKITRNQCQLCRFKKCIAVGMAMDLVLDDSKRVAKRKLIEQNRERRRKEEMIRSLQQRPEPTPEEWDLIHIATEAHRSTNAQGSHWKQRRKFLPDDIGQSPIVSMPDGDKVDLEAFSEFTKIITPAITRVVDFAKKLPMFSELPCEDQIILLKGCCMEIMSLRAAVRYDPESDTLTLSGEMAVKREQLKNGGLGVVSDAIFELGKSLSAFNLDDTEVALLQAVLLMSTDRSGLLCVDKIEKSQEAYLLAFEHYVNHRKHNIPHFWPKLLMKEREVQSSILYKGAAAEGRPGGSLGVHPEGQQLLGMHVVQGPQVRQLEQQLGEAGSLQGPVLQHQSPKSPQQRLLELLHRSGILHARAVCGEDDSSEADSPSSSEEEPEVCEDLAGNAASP
Summary of the method: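 Transient HepG2 transfection, NR-Gal4 chimera driving GAL4-UAS reporters; 24 h compound exposure; total RNA, oligo(dT) RT, PCR, fluorescent primer extension, capillary electrophoresis. Upward direction vs DMSO control.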

[5] = target: Peroxisome proliferator-activated receptor gamma (Homo sapiens) (UniProt P37231); test: ATG_PPARg_TRANS: Attagene TRANS-FACTORIAL HepG2 Assay for human Peroxisome Proliferator-activated Receptor-gamma (PPARg) (AID 2283007)
Peroxisome proliferator-activated receptor gamma (Homo sapiens), sequence (P37231 whole entry, looked up, the tested form may be a part): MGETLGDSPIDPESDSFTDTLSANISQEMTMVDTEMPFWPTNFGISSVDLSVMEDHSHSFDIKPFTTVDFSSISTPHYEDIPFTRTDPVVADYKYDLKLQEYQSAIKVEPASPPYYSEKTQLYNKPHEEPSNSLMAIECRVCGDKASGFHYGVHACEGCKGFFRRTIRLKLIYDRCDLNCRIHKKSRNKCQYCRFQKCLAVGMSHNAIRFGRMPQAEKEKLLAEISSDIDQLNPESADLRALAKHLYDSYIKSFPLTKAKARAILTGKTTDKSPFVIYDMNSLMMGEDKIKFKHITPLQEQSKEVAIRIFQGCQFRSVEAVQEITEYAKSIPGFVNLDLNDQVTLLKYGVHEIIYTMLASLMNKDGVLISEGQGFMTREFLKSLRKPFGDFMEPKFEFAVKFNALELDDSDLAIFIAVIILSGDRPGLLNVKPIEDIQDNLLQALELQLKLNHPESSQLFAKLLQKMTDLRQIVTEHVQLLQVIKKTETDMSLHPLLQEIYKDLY
Summary of the method: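 Read-out: reporter mRNA induction, detected by fluorescence after RT-PCR and capillary electrophoresis. Transiently transfected human HepG2 liver cells carrying a chimeric NR-Gal4 construct were dosed for 24 h; activity was fitted upward relative to DMSO.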

[6] = target: Nuclear receptor subfamily 1 group I member 2 (Homo sapiens) (UniProt O75469); test: ATG_PXR_TRANS: Attagene TRANS-FACTORIAL HepG2 Assay for human Pregnane X Receptor (PXR) (AID 2283008)
Summary of the method: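 Trans-factorial format: exogenous NR-Gal4 fusion activity, not endogenous factor, in transfected human HepG2 liver cells. After 24 h dosing, RNA isolated, reverse-transcribed, amplified and resolved by capillary electrophoresis; induction scored versus DMSO.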

[7] = target: human RAR-related Orphan Receptor beta (RORb), RORB (gene 6096) (UniProt Q92753); test: ATG_RORb_TRANS: Attagene TRANS-FACTORIAL HepG2 Assay for human RAR-related Orphan Receptor beta (RORb) (AID 2283010)
human RAR-related Orphan Receptor beta (RORb), RORB (gene 6096), sequence (Q92753 whole entry, looked up, the tested form may be a part): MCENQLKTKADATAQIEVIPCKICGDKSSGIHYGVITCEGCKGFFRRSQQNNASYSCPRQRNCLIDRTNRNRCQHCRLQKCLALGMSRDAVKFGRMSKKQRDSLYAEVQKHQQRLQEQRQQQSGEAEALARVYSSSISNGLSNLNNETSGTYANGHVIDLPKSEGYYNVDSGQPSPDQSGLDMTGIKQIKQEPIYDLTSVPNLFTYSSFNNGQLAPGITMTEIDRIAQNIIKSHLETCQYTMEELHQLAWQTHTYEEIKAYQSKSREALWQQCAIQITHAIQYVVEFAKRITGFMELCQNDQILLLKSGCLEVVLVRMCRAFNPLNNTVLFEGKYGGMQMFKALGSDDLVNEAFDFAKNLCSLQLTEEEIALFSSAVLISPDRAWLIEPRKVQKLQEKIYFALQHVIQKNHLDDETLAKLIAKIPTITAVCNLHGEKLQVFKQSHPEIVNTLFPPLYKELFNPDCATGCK
Summary of the method: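 Read-out is reporter mRNA induction, quantified by RT-PCR with fluorescent capillary electrophoresis, 24 h post-dose in transiently transfected HepG2 expressing exogenous NR-Gal4 chimera. Activity fitted upward versus DMSO.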

[8] = target: human RAR-related Orphan Receptor gamma (RORg), RORC (gene 6097) (UniProt P51449); test: ATG_RORg_TRANS: Attagene TRANS-FACTORIAL HepG2 Assay for human RAR-related Orphan Receptor gamma (RORg) (AID 2283011)
human RAR-related Orphan Receptor gamma (RORg), RORC (gene 6097), sequence (P51449 whole entry, looked up, the tested form may be a part): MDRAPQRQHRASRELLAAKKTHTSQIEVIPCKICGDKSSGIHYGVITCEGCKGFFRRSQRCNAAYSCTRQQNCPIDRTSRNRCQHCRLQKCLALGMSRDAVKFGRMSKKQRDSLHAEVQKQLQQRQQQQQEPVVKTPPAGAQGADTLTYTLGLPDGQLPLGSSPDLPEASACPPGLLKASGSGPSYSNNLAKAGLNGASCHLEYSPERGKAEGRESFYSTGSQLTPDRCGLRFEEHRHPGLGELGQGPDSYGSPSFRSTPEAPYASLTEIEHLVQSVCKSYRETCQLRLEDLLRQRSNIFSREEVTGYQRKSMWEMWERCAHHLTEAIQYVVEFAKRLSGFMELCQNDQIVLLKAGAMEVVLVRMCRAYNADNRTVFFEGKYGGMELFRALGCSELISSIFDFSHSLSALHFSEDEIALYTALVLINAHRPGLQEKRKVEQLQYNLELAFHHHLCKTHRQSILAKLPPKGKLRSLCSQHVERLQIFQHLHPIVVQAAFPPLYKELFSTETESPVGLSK
Summary of the method: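 Transient MRTU transfection of HepG2 (TRANS format, exogenous NR-Gal4 chimera). 24 h dosing. Total RNA → oligo(dT) RT → PCR → 6-FAM labelling → HpaI cut → CE. Gain vs DMSO.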

[9] = target: human Retinoic Acid Receptor beta (RARb), RARB (gene 5915) (UniProt P10826); test: ATG_RARb_TRANS: Attagene TRANS-FACTORIAL HepG2 Assay for human Retinoic Acid Receptor beta (AID 2283004)
human Retinoic Acid Receptor beta (RARb), RARB (gene 5915), sequence (P10826 whole entry, looked up, the tested form may be a part): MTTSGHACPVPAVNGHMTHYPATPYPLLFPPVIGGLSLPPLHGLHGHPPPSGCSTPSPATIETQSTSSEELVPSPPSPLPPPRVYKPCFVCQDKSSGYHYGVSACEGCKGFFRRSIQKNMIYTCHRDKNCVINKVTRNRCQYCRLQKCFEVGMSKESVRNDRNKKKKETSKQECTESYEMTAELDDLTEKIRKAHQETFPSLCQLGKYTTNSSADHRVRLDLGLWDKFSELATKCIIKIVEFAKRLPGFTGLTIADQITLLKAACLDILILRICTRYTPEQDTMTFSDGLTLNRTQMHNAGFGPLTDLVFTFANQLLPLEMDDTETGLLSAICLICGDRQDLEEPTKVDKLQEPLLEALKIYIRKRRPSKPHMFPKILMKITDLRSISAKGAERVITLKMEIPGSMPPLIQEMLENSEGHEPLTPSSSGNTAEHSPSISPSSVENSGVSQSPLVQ
Summary of the method: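 Readout is reporter mRNA induction: RNA reverse-transcribed, PCR-amplified, FAM-labelled, HpaI-cut and resolved by capillary electrophoresis. Transiently transfected HepG2 cells carrying exogenous NR–Gal4 chimeras were dosed for 24 h; activity fitted upward relative to DMSO.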

[10] = target: Retinoic acid receptor alpha (Homo sapiens) (UniProt P10276); test: ATG_RARa_TRANS: Attagene TRANS-FACTORIAL HepG2 Assay for human Retinoic Acid Receptor alpha (RARa) (AID 2283005)
Retinoic acid receptor alpha (Homo sapiens), sequence (P10276 whole entry, looked up, the tested form may be a part): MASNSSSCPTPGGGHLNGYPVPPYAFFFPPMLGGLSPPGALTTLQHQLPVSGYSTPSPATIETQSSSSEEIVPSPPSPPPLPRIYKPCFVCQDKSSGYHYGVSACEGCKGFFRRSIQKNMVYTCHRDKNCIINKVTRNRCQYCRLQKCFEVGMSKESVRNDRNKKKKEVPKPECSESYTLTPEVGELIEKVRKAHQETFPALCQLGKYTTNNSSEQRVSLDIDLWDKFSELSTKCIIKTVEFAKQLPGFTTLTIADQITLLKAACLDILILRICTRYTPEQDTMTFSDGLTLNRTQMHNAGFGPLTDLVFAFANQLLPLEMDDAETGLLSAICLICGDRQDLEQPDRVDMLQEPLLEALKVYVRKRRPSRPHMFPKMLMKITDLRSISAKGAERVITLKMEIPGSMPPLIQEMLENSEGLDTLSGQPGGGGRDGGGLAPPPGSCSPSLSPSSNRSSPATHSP
Summary of the method: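 HepG2 cells transiently transfected with multiple reporter units expressing chimeric RARα-GAL4 fusion, with GAL4-UAS-driven reporters. After 24 h compound exposure, reporter mRNA induction quantified by RT-PCR and capillary electrophoresis with fluorescent labeling; gain-of-signal fitted relative to DMSO control.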

[11] = target: human Retinoic Acid Receptor gamma (RARg), RARG (gene 5916) (UniProt P13631); test: ATG_RARg_TRANS: Attagene TRANS-FACTORIAL HepG2 Assay for human Retinoic Acid Receptor gamma (RARg) (AID 2283009)
human Retinoic Acid Receptor gamma (RARg), RARG (gene 5916), sequence (P13631 whole entry, looked up, the tested form may be a part): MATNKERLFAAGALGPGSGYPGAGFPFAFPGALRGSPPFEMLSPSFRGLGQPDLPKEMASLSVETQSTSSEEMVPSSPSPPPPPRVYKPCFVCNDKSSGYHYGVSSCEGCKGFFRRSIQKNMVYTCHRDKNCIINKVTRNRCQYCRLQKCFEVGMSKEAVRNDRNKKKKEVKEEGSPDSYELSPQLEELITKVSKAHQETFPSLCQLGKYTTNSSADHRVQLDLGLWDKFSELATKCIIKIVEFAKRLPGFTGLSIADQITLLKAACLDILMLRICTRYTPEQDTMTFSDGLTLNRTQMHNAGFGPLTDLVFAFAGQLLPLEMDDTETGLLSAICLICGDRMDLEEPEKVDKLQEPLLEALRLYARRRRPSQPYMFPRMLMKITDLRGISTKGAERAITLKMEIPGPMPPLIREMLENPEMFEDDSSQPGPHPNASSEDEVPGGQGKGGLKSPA
Summary of the method: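 Transactivation of exogenous RARg-Gal4 fusion measured as reporter transcript induction after 24 h in transfected HepG2 cells. RNA reverse-transcribed, amplified, fluorescently labeled and resolved by capillary electrophoresis; increase relative to DMSO.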

Measured: AC50

O=C(O)c1ccc(C(=O)O)c(C(=O)O)c1
inactive: [1] | [2] | [3] | [4]

CCC(C)(C)C1CCC(OC)CC1 (configuration not stated)
active: [6] 8.16 µM
inactive: [1] | [5] | [3] | [4]

O=[N+]([O-])c1cc(N(CCO)CCO)ccc1NCCO
inactive: [1] | [2] | [3] | [4]

COc1ccc2[nH]cc(CCNC(C)=O)c2c1
inactive: [1] | [5] | [6] | [3] | [4]

CCCCCc1cccc(=O)o1
active: [5] 10.6 µM
inactive: [1] | [6] | [2] | [3] | [4]

O=c1cc[nH]cc1
inactive: [1] | [7] | [8] | [2] | [3] | [4]

CN(C)C(=O)Nc1ccccc1
inactive: [1] | [5] | [4]

CC(=O)OC(C)(C)C
not listed: [7] | [9] | [10] | [11]
inactive: all other assays above

CC/C=C\CCOC(C)OCC (configuration not stated)
inactive: [1] | [5] | [6] | [7] | [2]

CC(C)(O)CCc1ccccc1
inactive: [1] | [5] | [7] | [3]

C=C/C(C)=C/C/C=C(\C)CCC=C(C)C
inactive: [1] | [3]
active: [6] 6.85 µM

Cc1cc(O)c(C)c(C)c1O
inactive: [7] | [8] | [2] | [3]
active: [5] 32.4 µM | [6] 22 µM

CC1=CC(O)CC(C)(C)C1 (configuration not stated)
inactive: [5] | [6] | [2]

CC(C)C(=O)OCC=Cc1ccccc1
inactive: [5] | [7] | [2]
active: [6] 22.1 µM

CC(=O)C1C(=O)C=C(C)OC1=O (configuration not stated)
inactive: [9] | [10] | [11] | [8] | [2] | [4]

O=C(O)c1cccc(Cl)n1
inactive: [9] | [6] | [2] | [3] | [4]

CCCCCCCCCCCCN1CCOCC1
active: [3] 42.8 µM
inactive: [5] | [6] | [2] | [4]

CC(C)COC(=O)c1ccccc1
inactive: [9] | [6] | [7] | [4]

CC(O)CN (configuration not stated)
inactive: [5] | [6] | [11] | [7] | [2]

C/C=C(\C)C(=O)OC/C=C(\C)CCC=C(C)C
active: [5] 12.3 µM | [2] 30.7 µM | [3] 4.63 µM
inactive: [6] | [7] | [4]

Nc1ccn([C@H]2CC[C@@H](CO)O2)c(=O)n1
inactive: [5] | [6] | [8] | [2] | [4]

C=CC(C)(CCC=C(C)C)OC(=O)CC (configuration not stated)
inactive: [5] | [6] | [8] | [2] | [3]

C1=COCCC1
inactive: [9] | [7] | [8] | [3]

CC(C)OB(OC(C)C)OC(C)C
inactive: [5] | [6] | [7] | [4]

CCCCC(CC)COCCO (configuration not stated)
active: [3] 100 µM
inactive: [5] | [6] | [7] | [2] | [4]

CCC=C(C)C=O
active: [3] 26.6 µM
inactive: [5] | [6] | [7] | [8] | [2] | [4]

Nc1cc([N+](=O)[O-])ccc1C(=O)O
inactive: [9] | [10] | [5] | [11] | [7] | [2]

CCc1cccc(O)c1
inactive: [5] | [6] | [7] | [8] | [2] | [4]

CC12CCC(C1)C(C)(C)C2O (configuration not stated)
inactive: [9] | [6] | [8] | [2] | [3]

O=C1Cc2ccccc2C1
active: [6] 27.9 µM
inactive: [5] | [8] | [2] | [3]

CCCO
inactive: [9] | [10] | [6] | [11]

O=C(O)c1ccccc1O
inactive: [10] | [5] | [6] | [8] | [2]

CC1=CCC(=C(C)C)CC1
inactive: [5] | [2] | [3]
active: [6] 6.82 µM

CC(C)=CC(=O)O
inactive: [5] | [6] | [2]

C[N+](C)(C)CCO
inactive: [5] | [6] | [8] | [2]

CCCCCC(=O)O[C@]1(C(C)=O)CC[C@H]2[C@@H]3CCC4=CC(=O)CC[C@]4(C)[C@H]3CC[C@@]21C
inactive: [2]
active: [5] 3.22 µM | [6] 0.313 µM

N=C1N=C(N)c2ccccc21
inactive: [5] | [7] | [8] | [2] | [3] | [4]
active: [6] 47.5 µM

CC(=O)CCC(=O)O
not listed: [1] | [9] | [10] | [11]
inactive: all other assays above

CC/C=C\CCCCO
inactive: [5] | [6] | [7] | [8] | [2] | [4]

CNC(=C[N+](=O)[O-])NCCSCc1ccc(CN(C)C)o1
inactive: [9] | [5] | [6] | [11] | [7] | [2]

CC(C)C(=O)c1ccccc1
not listed: [1] | [4] | [5] | [8]
inactive: all other assays above

CN(C)c1ccc(C=O)cc1
inactive: [5] | [6] | [8] | [2] | [3] | [4]

CCCCCCCCOC(=O)c1ccc(O)cc1
inactive: [10] | [6] | [11] | [7]
active: [3] 11.1 µM

CC(C)=CCCC(C)=CC(=O)O
active: [5] 57.3 µM
inactive: [6] | [8] | [3]

C=C(C)C(=O)OCCC[Si](OC)(OC)OC
inactive: [9] | [7] | [8] | [2] | [4]

CCOC(=O)CC1(C)OCC(C)O1 (configuration not stated)
inactive: [11]
